Results filed as inconclusive are left out. Activity calls are given as the source filed them. Rule for the calls, unless noted: active = hit-call score of the fitted dose curve at least 0.9, where 1 is the maximum; inactive = score below 0.9.
Columns and labels:
[1] = target: human Vitamin D Receptor (VDR), VDR (gene 7421) (UniProt P11473); test: ATG_VDR_TRANS: Attagene TRANS-FACTORIAL HepG2 Assay for human Vitamin D Receptor (VDR) (AID 2283022; active = hit-call score of the fitted dose curve at least 0.9, where 1 is the maximum)
human Vitamin D Receptor (VDR), VDR (gene 7421), sequence (P11473 whole entry, looked up, the tested form may be a part): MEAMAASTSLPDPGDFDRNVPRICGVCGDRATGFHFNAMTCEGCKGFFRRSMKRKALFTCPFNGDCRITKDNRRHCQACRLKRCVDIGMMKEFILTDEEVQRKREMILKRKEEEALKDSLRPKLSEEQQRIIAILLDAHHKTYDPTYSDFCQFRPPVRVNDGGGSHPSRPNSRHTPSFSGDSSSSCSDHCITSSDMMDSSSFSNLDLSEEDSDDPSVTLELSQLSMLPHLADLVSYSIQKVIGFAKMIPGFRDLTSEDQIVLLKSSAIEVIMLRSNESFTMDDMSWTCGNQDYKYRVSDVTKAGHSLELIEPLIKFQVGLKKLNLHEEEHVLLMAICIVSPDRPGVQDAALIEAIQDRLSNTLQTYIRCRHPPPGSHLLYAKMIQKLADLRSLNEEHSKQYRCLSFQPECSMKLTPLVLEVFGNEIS
Procedure, shortened: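 Steps: transfect HepG2 with GAL4-UAS-driven reporter constructs; dose compounds 24 h; isolate RNA, reverse-transcribe, PCR-amplify with 6-FAM-labelled primer extension and HpaI digestion; quantify fragments by capillary electrophoresis relative to DMSO.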

[2] = BSK_3C_SRB: Viability Assessment in the BioMAP Diversity Plus: 3C Assay (AID 2283023); conditions: primary human endothelial cells (HUVEC);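 note: fitted both ways against DMSO so a hit may be signal rise or drop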
Procedure, shortened: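 Absorbance at 560 nm of sulforhodamine B-stained (0.1%) total protein served as a cytotoxicity readout in human umbilical vein endothelial cells, 24 h after chemical treatment. Signal was fitted bidirectionally relative to DMSO.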

[3] = read-out: Matrix Metallopeptidase 1 (MMP1), MMP1 (gene 4312); test: BSK_BE3C_MMP1: BioMAP Diversity Plus: BE3C Assay for Matrix Metallopeptidase 1 (MMP1) Biomarker Activity (AID 2283024); conditions: primary human bronchial epithelial cells; actives raise or lower the signal
Procedure, shortened: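 In this multiplexed primary-cell system, human bronchial epithelium received chemicals for 24 h before an ELISA for MMP1. Values reflect bidirectional fits normalised to the DMSO baseline.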

[4] = read-out: Pselectin, SELP (gene 6403); test: BSK_4H_Pselectin: BioMAP Diversity Plus: 4H Assay for Pselectin Biomarker Activity (AID 2283026); conditions: primary human endothelial cells (HUVEC); actives raise or lower the signal
Procedure, shortened: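 Bidirectional fits against DMSO gave the endpoint. Cells: primary human umbilical vein endothelium, chemical-treated for 24 h before ELISA detection of P-selectin.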

[5] = BSK_BE3C_SRB: Viability Assessment in the BioMAP Diversity Plus: BE3C Assay (AID 2283028); conditions: primary human bronchial epithelial cells;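 for AC50: fitted both ways so AC50 may mark signal gain or loss versus DMSO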
Procedure, shortened: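 Cells (human bronchial epithelial, primary) are treated with chemicals, and after 24 h the parallel cultures are fixed in 10% TCA. These are then stained with 0.1% SRB and read at 560 nm. Gain or loss of signal is fitted relative to DMSO.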

[6] = read-out: Thrombomodulin, THBD (gene 7056); test: BSK_3C_Thrombomodulin: BioMAP Diversity Plus: 3C Assay for Thrombomodulin Biomarker Activity (AID 2283029); conditions: primary human endothelial cells (HUVEC); actives raise or lower the signal
Procedure, shortened: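 In a multiplexed primary-cell system, human umbilical vein endothelium received chemical and was assayed 24 h later for thrombomodulin by ELISA. Parallel cultures were SRB-stained (0.1% SRB after 10% TCA fixation, read at 560 nm) to flag cytotoxicity.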

[7] = read-out: Urokinase-type plasminogen activator receptor (uPAR), PLAUR (gene 5329); test: BSK_4H_uPAR: BioMAP Diversity Plus: 4H Assay for Urokinase-type plasminogen activator receptor (uPAR) Biomarker Activity (AID 2283030); conditions: primary human endothelial cells (HUVEC); actives raise or lower the signal
Procedure, shortened: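 Cell-surface uPAR ELISA signal, measured 24 h after dosing human umbilical vein endothelial cells, was analyzed with bidirectional fitting relative to DMSO. Parallel SRB staining of total protein tracked overt cytotoxicity.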

[8] = read-out: Vascular endothelial growth factor receptor 2 (Homo sapiens) (UniProt P35968); test: BSK_4H_VEGFRII: BioMAP Diversity Plus: 4H Assay for Vascular endothelial growth factor receptor 2 (VEGFR2) Biomarker Activity (AID 2283031); conditions: primary human endothelial cells (HUVEC); actives raise or lower the signal;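 for AC50: cell-surface VEGFR2 protein level quantified by ELISA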
Procedure, shortened: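 ELISA read-out of VEGFRII in primary human umbilical vein endothelium, taken 24 h after chemical treatment. Responses are expressed relative to DMSO, with bidirectional fitting.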

[9] = read-out: Human Leukocyte Antigen - DR isotype (HLADR), HLA-DRA (gene 3122); test: BSK_BE3C_HLADR: BioMAP Diversity Plus: BE3C Assay for Human Leukocyte Antigen - DR isotype (HLADR) Biomarker Activity (AID 2283032); conditions: primary human bronchial epithelial cells; actives raise or lower the signal
Procedure, shortened: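 BioMAP BE3C format: human bronchial epithelium, 24 h compound treatment, ELISA detection of HLA-DR, with bidirectional analysis relative to DMSO.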

[10] = read-out: Vascular cell adhesion molecule 1 (VCAM1), VCAM1 (gene 7412); test: BSK_4H_VCAM1: BioMAP Diversity Plus: 4H Assay for Vascular cell adhesion molecule 1 (VCAM1) Biomarker Activity (AID 2283033); conditions: primary human endothelial cells (HUVEC); actives raise or lower the signal
Procedure, shortened: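 In this human endothelial (HUVEC) system, biomarker ELISA was run 24 h after compound addition, and total protein in parallel wells was assessed by SRB at 560 nm; DMSO served as negative control.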

[11] = read-out: Interferon-gamma inducible Protein 10 (IP10), CXCL10 (gene 3627); test: BSK_BE3C_IP10: BioMAP Diversity Plus: BE3C Assay for Interferon-gamma inducible Protein 10 (IP10) Biomarker Activity (AID 2283034); conditions: primary human bronchial epithelial cells; actives raise or lower the signal
Procedure, shortened: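 BE3C cells (human bronchial epithelial, primary); 24 h exposure; ELISA for IP-10; DMSO-referenced bidirectional fit.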

[12] = read-out: Monokine induced gamma interferon (MIG), CXCL9 (gene 4283); test: BSK_BE3C_MIG: BioMAP Diversity Plus: BE3C Assay for Monokine induced gamma interferon (MIG) Biomarker Activity (AID 2283035); conditions: primary human bronchial epithelial cells; actives raise or lower the signal
Procedure, shortened: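 ELISA quantified MIG after 24 h exposure of primary bronchial epithelial cultures, analysed in both directions relative to DMSO. Cytotoxicity tracked in parallel cultures by sulforhodamine B staining.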

[13] = read-out: Plasminogen activator inhibitor-1 (PAI1), SERPINE1 (gene 5054); test: BSK_BE3C_PAI1: BioMAP Diversity Plus: BE3C Assay for Plasminogen activator inhibitor-1 (PAI1) Biomarker Activity (AID 2283037); conditions: primary human bronchial epithelial cells; actives raise or lower the signal
Procedure, shortened: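 In this multiplexed primary-cell system, bronchial epithelial cells receive test chemical and are sampled at 24 h. PAI-1 is read by ELISA, with DMSO serving as negative control for bidirectional fitting.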

[14] = read-out: urokinase plasminogen activator (uPA), PLAU (gene 5328); test: BSK_BE3C_uPA: BioMAP Diversity Plus: BE3C Assay for urokinase plasminogen activator (uPA) Biomarker Activity (AID 2283038); conditions: primary human bronchial epithelial cells; actives raise or lower the signal
Procedure, shortened: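 Bronchial epithelial cells (human, primary); chemical 24 h; uPA by ELISA; bidirectional fit vs DMSO. SRB (0.1%, after 10% TCA fixation, 560 nm) in parallel cultures for cytotoxicity.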

[15] = read-out: Tissue plasminogen activator (tPA), PLAT (gene 5327); test: BSK_BE3C_tPA: BioMAP Diversity Plus: BE3C Assay for Tissue plasminogen activator (tPA) Biomarker Activity (AID 2283041); conditions: primary human bronchial epithelial cells; actives raise or lower the signal
Procedure, shortened: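 Using human lung primary bronchial epithelial cells, tPA was measured by ELISA 24 h after dosing; data fitted relative to DMSO.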

[16] = read-out: Urokinase-type plasminogen activator receptor (uPAR), PLAUR (gene 5329); test: BSK_BE3C_uPAR: BioMAP Diversity Plus: BE3C Assay for Urokinase-type plasminogen activator receptor (uPAR) Biomarker Activity (AID 2283039); conditions: primary human bronchial epithelial cells; actives raise or lower the signal
Procedure, shortened: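 Chemically treated human bronchial epithelial cells (lung primary) are assayed for uPAR by ELISA after 24 h, with data fitted in both directions using DMSO as negative control.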

[17] = read-out: Interleukin-6 (IL6), IL6 (gene 3569); test: BSK_CASM3C_IL6: BioMAP Diversity Plus: CASM3C Assay for Interleukin-6 (IL6) Biomarker Activity for (AID 2283040); conditions: primary human coronary artery smooth muscle cells; actives raise or lower the signal
[18] = BSK_4H_SRB: Viability Assessment in the BioMAP Diversity Plus: 4H Assay (AID 2283027); conditions: primary human endothelial cells (HUVEC);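 note: cells exposed to compound for 24 h before staining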;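 for AC50: curves fitted both ways versus DMSO so AC50 may be loss or gain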
Procedure, shortened: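 Cytotoxicity read-out in primary human endothelial cells: after 24 h compound exposure, cells were TCA-fixed (10%), stained with 0.1% SRB and absorbance taken at 560 nm. Values fitted in both directions relative to DMSO.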

[19] = read-out: Transforming growth factor beta 1 (TGFb1), TGFB1 (gene 7040); test: BSK_BE3C_TGFb1: BioMAP Diversity Plus: BE3C Assay for Transforming growth factor beta 1 (TGFb1) Biomarker Activity (AID 2283036); conditions: primary human bronchial epithelial cells; actives raise or lower the signal
Procedure, shortened: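 TGF-b1 measured via ELISA, 24 h after chemical dosing of human bronchial epithelial cells (BE3C). Overt cytotoxicity assessed in parallel by SRB (0.1%, TCA-fixed, 560 nm); analysis bidirectional relative to DMSO.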

[20] = BSK_3C_Vis: BioMAP Diversity Plus: 3C Assay for Morphology Visualization (AID 2283025); conditions: primary human endothelial cells (HUVEC);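 note: fitted both ways so gain or loss versus DMSO counts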;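 for AC50: light microscopy image of cell morphology used as background control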
Procedure, shortened: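 Light-microscopy morphology readout, 24 h exposure, human primary umbilical vein endothelium; analysed relative to DMSO with bidirectional fitting.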

Measured: AC50

COC(=O)c1ccc(O)cc1
not listed: [16] | [17] | [18] | [19] | [20]
inactive: all other assays above

NS(=O)(=O)c1cc2c(cc1Cl)NCNS2(=O)=O
not listed: [18] | [19] | [20]
inactive: all other assays above

CNC(=O)[C@H]1O[C@@H](n2cnc3c(NCc4cc(Cl)ccc4OCc4cc(C)no4)ncnc32)[C@H](O)[C@@H]1N
not listed: [19] | [20]
inactive: all other assays above

COCCOC[C@H](CC1(C(=O)NC2CCC(C(=O)O)CC2)CCCC1)C(=O)Oc1ccc2c(c1)CCC2 (some centres undefined)
not listed: [18] | [19] | [20]
inactive: all other assays above

Cc1nc(-c2ccc3c(c2)CCN(CCC2CCC(NC(=O)/C=C/c4ccc(F)cc4)CC2)CC3)no1 (centres undefined)
active: [2] 6.26 µM | [4] 5.65 µM | [18] 6.89 µM | [6] 9.3 µM | [9] 12.8 µM | [10] 9.3 µM | [11] 15 µM | [12] 13.5 µM | [14] 9.94 µM
inactive: [3] | [5] | [7] | [8] | [19] | [13] | [16] | [17] | [15]

C=CCc1ccc(O)c(OC)c1
not listed: [1] | [16] | [20]
inactive: all other assays above

CC(C)c1ccc(C(=O)N=C(N)N)cc1S(C)(=O)=O
not listed: [1] | [18] | [19]
inactive: all other assays above

Cc1ccc(C)c(C)c1
not listed: [1] | [18]
inactive: all other assays above

OC[C@@H](O)[C@@H](O)[C@H](O)[C@H](O)CO
not listed: [1] | [18] | [20]
inactive: all other assays above

CN[C@H]1CC[C@@H](c2ccc(Cl)c(Cl)c2)c2ccc(S(N)(=O)=O)cc21
active: [2] 16 µM | [3] 31.8 µM | [20] 14.4 µM | [4] 9.02 µM | [5] 34 µM | [6] 4.65 µM | [7] 20 µM | [8] 20 µM | [9] 31.4 µM | [10] 17.3 µM | [11] 37 µM | [12] 36.7 µM | [19] 31.1 µM | [13] 32.5 µM | [14] 31.1 µM | [16] 30.2 µM | [17] 33.1 µM | [15] 13 µM

Clc1cc(Cl)c(Cl)cc1Cl
not listed: [1] | [16] | [18] | [20]
inactive: all other assays above

CCCCc1ccc2c(n1)[C@@H](c1ccc(OC)cc1C[C@H](C)C(=O)O)[C@H](C(=O)O)[C@H]2c1ccc2c(c1)OCO2
not listed: [1] | [19] | [20]
inactive: all other assays above

CC=Cc1ccc(O)c(OC)c1
active: [10] 7.6 µM
not listed: [1] | [16] | [19]
inactive: all other assays above

CCOC(=O)C(C)(C)Oc1ccc(Cl)cc1
not listed: [1] | [16] | [18] | [20]
inactive: all other assays above

CCCc1cc(=O)[nH]c(=S)[nH]1
not listed: [1] | [18] | [20]
inactive: all other assays above

O=C(OCCCCCOC(=O)c1ccccc1)c1ccccc1
not listed: [1] | [19] | [20]
inactive: all other assays above

FC(F)(F)C(F)(F)C(F)(F)C(F)(F)C(F)(F)C(F)(F)CCI
not listed: [1] | [16] | [20]
inactive: all other assays above
